# Measured values reported in PubChem BioAssay (Tox21).
# Values joined by “and” are separate entries in the source; they are usually repeats but may differ in a detail not shown here. Equal values may be shown once. Inconclusive results are not listed. Entries that show only a call come without a potency. Unmarked numbers belong to inactive results. Active and inactive are the calls of the source. Calls come from the whole dose curve; as a rule, active = well fitted inhibition curve with a large enough effect in the signal ratio in the repeat runs (not every such curve was filed as active); inconclusive = weak or mixed curves, or effect the other way; inactive = no such curve, though single readings can be large or run the other way; the % refers to the signal ratio.
# Target: Estrogen receptor beta (Homo sapiens) (UniProt Q92731)
# Assay: qHTS assay to identify small molecule antagonists of the estrogen receptor beta (ER-beta) signaling pathway (AID 1259378)
# Details: ER-beta-UAS-bla HEK293T, beta-lactamase FRET ratio, 16 h; series mostly up to 92.4 µM; activity, negative = inhibition: at the top concentration
# From the text: National Center for Advancing Translational Sciences [NCATS]
# NIH Chemical Genomics Center [NCGC]
# U.S. Environmental Protection Agency [EPA]
# National Institutes of Environmental Health Sciences [NIEHS]
# National Toxicology Program [NTP]
# U.S. Food and Drug Administration [FDA]
# Estrogen receptor (ER), a nuclear hormone receptor, plays an important role in development, metabolic homeostasis and reproduction. Two subtypes of ER, ER-alpha and ER-beta, have similar expression patterns with some uniqueness in both types. Endocrine disrupting chemicals (EDCs) and their interactions with steroid hormone receptors like ER causes disruption of normal endocrine function. To identify the compounds that inhibit ER signaling, an ER-beta-UAS-bla GripTite cell line (Life Technologies, Madison, WI, USA) containing a beta-lactamase reporter gene under the control of an UAS response element was used to screen Tox21 10K compound library.
# Tox21 Assay Protocol Summary:
# ER-beta-UAS-bla HEK293T cells were dispensed at 2,000 cells/4 uL of assay medium containing 2% charcoal stripped FBS per well into black wall/clear-bottom 1536-well plates using a Multidrop Combi (ThermoFisher Scientific, Waltham, MA) dispenser. After the assay plates were incubated at a 37C and 5% CO2 for 6 hr, 23 nL of compounds dissolved in DMSO, positive controls or DMSO only was transferred to the assay plate by a Pintool station (Kalypsys, San Diego, CA), followed by addition of 1 uL (1nM as final concentration) of 17-beta-estradiol (E2) in assay medium using a BioRAPTR FRD (Flying Reagent Dispenser, Aurora Discovery, San Diego, CA). The plates were incubated at 37C and 5% CO2 for 16 hr. Then 1 uL of LiveBLAzerTM B/G FRET substrate was added using a Flying Reagent Dispenser, the plates were incubated at room temperature for 2 hours, and fluorescence intensity was measured by an Envision plate reader (PerkinElmer, Shelton, CT).
# Potency is the fitted concentration of half-maximal effect.
# Sequence of Estrogen receptor beta (Homo sapiens) (Q92731 whole entry, looked up): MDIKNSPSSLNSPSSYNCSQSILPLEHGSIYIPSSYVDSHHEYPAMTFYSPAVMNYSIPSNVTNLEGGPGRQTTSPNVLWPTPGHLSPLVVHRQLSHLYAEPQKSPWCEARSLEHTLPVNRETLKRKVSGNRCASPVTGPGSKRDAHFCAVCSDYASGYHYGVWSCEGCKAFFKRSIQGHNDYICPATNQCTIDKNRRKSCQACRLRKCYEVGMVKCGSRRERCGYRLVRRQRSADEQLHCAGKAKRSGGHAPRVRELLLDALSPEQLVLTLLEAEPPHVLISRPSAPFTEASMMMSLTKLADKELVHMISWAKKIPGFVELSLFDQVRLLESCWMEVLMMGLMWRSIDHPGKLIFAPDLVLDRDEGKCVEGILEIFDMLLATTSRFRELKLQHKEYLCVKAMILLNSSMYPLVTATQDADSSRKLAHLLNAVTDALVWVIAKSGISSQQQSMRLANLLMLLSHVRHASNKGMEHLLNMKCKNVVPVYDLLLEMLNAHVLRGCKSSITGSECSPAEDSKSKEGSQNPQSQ
Structure (SMILES),Potency,"activity, negative = inhibition"
N#Cc1nn(-c2c(Cl)cc(C(F)(F)F)cc2Cl)c(N)c1S(=O)C(F)(F)F (stereo not given),23.7 µM (active),–
Cc1cccc(N=Nc2ccc(N(C)C)cc2)c1,inactive,–
COP(=S)(OC)Oc1ccc(Sc2ccc(OP(=S)(OC)OC)cc2)cc1,–,4.7% [at 42.5 µM]
O=C1Nc2ccc(Cl)cc2C(c2ccccc2)=NC1O (stereo not given),–,-21.5%
CC(C)CON=O,inactive,–
CNC(=O)Oc1cccc2c1OC(C)(C)C2,inactive,–
CCCCSP(=O)(SCCCC)SCCCC,inactive,–
CN(C)c1ccccc1,inactive,–
Oc1ccc(Cl)cc1Cl,inactive,–
Nc1ccc2ccccc2c1,–,17.5%
C=C(C)C#N,inactive,–
CC(C)Nc1nc(Cl)nc(NC(C)C)n1,inactive,–
CCC/C=N/O,inactive,–
CCOP(=S)(OCC)OP(=S)(OCC)OCC,inactive,–
CNC(=O)CSP(=S)(OC)OC,inactive,–
Clc1cccc(C(Cl)(Cl)Cl)n1,inactive,–
O=C1CCCO1,inactive,–
Clc1ccccc1-c1nnc(-c2ccccc2Cl)nn1,–,0.618%
O=[N+]([O-])/N=C1\NCCN1Cc1ccc(Cl)nc1,inactive,–
CCCCCCCCCc1ccc(O)cc1,19.5 µM (active),–

Structure (SMILES),Potency,"activity, negative = inhibition"
CCOS(=O)(=O)OCC,inactive,–
CC(C)(c1ccccc1)c1ccc(O)cc1,4.82 µM (active) and 7.7 µM (active),–
CC1=C(C(=O)Nc2ccccc2)SCCO1,inactive,–
[CH3][Sn]([Cl])([Cl])[Cl],inactive,–
CC(C)(O)C#N,inactive,–
CCN(CC)C(=O)C(C)Oc1cccc2ccccc12 (stereo not given),inactive,–
Nc1ncn[nH]1,inactive,–
O=NN1CCOCC1,inactive,–
N#Cc1c(Cl)c(Cl)c(Cl)c(C#N)c1Cl,3.78 µM (active),–
COP(=O)(NC(C)=O)SC (stereo not given),inactive,–
Clc1cccc(Cl)c1,–,9.91%
CC(C)COC(=O)c1ccccc1C(=O)OCC(C)C,inactive,–
CCCCOC(=O)COC(=O)c1ccccc1C(=O)OCCCC,inactive,–
CSc1nc(NC(C)C)nc(NC(C)C)n1,inactive,–
ClC(Cl)(Cl)c1ccccc1,inactive,–
ClC(Cl)(Cl)Br,–,-1.76% [at 19 µM]
CC1(C)C(C(=O)OC(C#N)c2cccc(Oc3ccccc3)c2)C1(C)C (stereo not given),48.9 µM (active),–
O=C(O)CF,–,16.4%
COc1ccc(CO)cc1,inactive,–
NC(=O)CN1CCCC1=O,inactive,–
